Bioassay records as filed in PubChem.
An excerpt weighted towards active compounds, which were near 19% of everything screened.
Pf growth 96h: P. falciparum growth inhibition at 96 hours; Potency, µM (highest dose often 28.7 µM), inactives show at the top dose activity change, negative = inhibition, actives largely listed as inhibitors; P. falciparum luciferase reporter growth, 96 h; AID 504834; 320,000 tested, 6.9% active; note: potency is the fitted concentration of half-maximal effect; % is set by controls: 0 for no effect and ±100 for the full control effect
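Cell-based qHTS: luciferase-tagged P. falciparum in erythrocytes (2% hematocrit, 0.05% parasitemia final) incubated with compounds for 96 hours, 37 C, 5% CO2; luciferase detection reagent then added and luminescence measured.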
SARS PLP yeast: SARS-CoV PLP inhibition in yeast; Potency, µM (top dose mostly 32.9 µM), for inactives: at the top dose activity, positive = growth rescue, usual class: activators; S. cerevisiae expressing SARS-CoV PLpro, growth rescue; 330,000 tested, 0.19% active; AID 485353; calls by dose curve; note: potency is the fitted concentration of half-maximal effect; 0% is about no effect; nearly all actives have a fitted effect of over 55% in size
AMA1-RON2 inh: inhibitors of Plasmodium falciparum AMA1-RON2 interaction. 360,000 tested, 0.2% active. AlphaScreen AMA1-biotinylated RON2 peptide binding. AID 720542. Potency, µM (top dose mostly 58.2 µM), inactives show at the highest dose activity change, negative = inhibition, hits mostly inhibitors;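 note: potency is the fitted concentration of half-maximal effect; 0% = vehicle wells and -100% = peptide control; nearly all actives have a fitted effect of over 45% in size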
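AMA1 (3D7) with his tag at 25 nM final met compounds first, then biotinylated RON2 peptide at 25 nM; detection used donor plus acceptor beads, 10 µg/mL apiece, read by AlphaScreen after 30 min at room temperature.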
Pf growth 48h: P. falciparum growth inhibition at 48 hours (one generation); P. falciparum luciferase growth in erythrocytes, 48 h; 310,000 tested, 5.9% active; Potency, µM (highest dose often 28.7 µM), for the others: at the highest dose activity change, negative = inhibition, actives largely listed as inhibitors; note: potency is the fitted concentration of half-maximal effect; % is set by controls: 0 for no effect and ±100 for the full control effect
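Firefly luciferase activity from engineered P. falciparum reports growth; inhibitors lower the luminescent signal. Cultures contained 2% hematocrit erythrocytes at 0.1% final parasitemia.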
Shiga inhibitor: blocks Shiga toxin action in Vero cells | Vero cells, Shiga toxin protein synthesis inhibition reporter | inhibition, % at 38.7 µM | 290,000 tested, 9.2% active | AID 2315; in the data active = inhibition mostly above about 28%, no sharp cut-off; inactive = mostly below about 43%; note: 0% is about no effect
CHX counter: affects cycloheximide protein synthesis inhibition readout, counter-screen. cell reporter, cycloheximide protein synthesis inhibition counterscreen. max response, %. 300,000 tested, 12% active; in the data active = max response mostly above about 13%, no sharp cut-off; inactive = mostly below about 14%; note: read at 38.3 µM for the half of the compounds with a filed dose; 0% is about no effect
Active calls of the source: *; [ ] = dose if it differs, or a comment. Unless noted, calls come from the whole dose curve; as a rule, active = well fitted curve in the direction sought with a large enough effect; inconclusive = small, poorly fitted or top-dose-only effect, or another doubt; inactive = no such curve, though single readings can be large; an effect the other way counts as inactive or inconclusive.

Results for NS(=O)(=O)c1ccc(CCNC(=O)CSc2ccccc2)cc1 ?
Pf growth 96h: 30%; SARS PLP yeast: -4%; AMA1-RON2 inh: -4%; Pf growth 48h: 2%; Shiga inhibitor: -3; CHX counter: 1

Results for Cc1occc1C(=O)NNC(=O)c1cccc(F)c1 ?
Pf growth 96h: 275%; SARS PLP yeast: -1%; AMA1-RON2 inh: 3%; Pf growth 48h: 21%; Shiga inhibitor: 8; CHX counter: 14

What do the screens show for `O[C@@H]1CN(Cc2ccc(-n3cccn3)cc2)CC[C@H]1N1CCN(c2ccccc2F)CC1`?
Pf growth 96h: 10µM*; SARS PLP yeast: 2%; AMA1-RON2 inh: -2%; Pf growth 48h: inconclusive; CHX counter: -1

How did O=C1CCCC2=C1C(c1ccc(O)cc1)c1c(ccc3ccccc13)N2 (centres undefined) do in these assays?
Pf growth 96h: inconclusive; SARS PLP yeast: -1%; AMA1-RON2 inh: -10%; Pf growth 48h: inconclusive; Shiga inhibitor: -8; CHX counter: -3

How did CS(=O)(=O)c1cccc(C(=O)OCC(=O)Nc2ccc3c(c2)OCO3)c1 do in these assays?
Pf growth 96h: 23%; SARS PLP yeast: 2%; AMA1-RON2 inh: -5%; Pf growth 48h: 27%

How did Cc1nn(-c2cccc([N+](=O)[O-])c2)c(N)c1-c1ccccc1 do in these assays?
Pf growth 96h: 83%; SARS PLP yeast: -3%; AMA1-RON2 inh: 2%; Pf growth 48h: 188%; Shiga inhibitor: 73*; CHX counter: 39*

What do the screens show for `CCn1c(=O)c(C(=O)CN2CCCc3ccccc32)c(N)n(Cc2ccccc2)c1=O`?
Pf growth 96h: 12µM*; SARS PLP yeast: 0%; AMA1-RON2 inh: 7%; Pf growth 48h: 9.3µM*; Shiga inhibitor: 28; CHX counter: 5

Results for O=C(Oc1ccc2ccccc2c1Cl)N1CCCCCC1 ?
Pf growth 96h: 3.3µM*; SARS PLP yeast: -57%; AMA1-RON2 inh: 23%; Pf growth 48h: 246%; Shiga inhibitor: 71*; CHX counter: 66*

How did CSc1nnc(-c2ccc(NC(N)=S)cc2)o1 do in these assays?
Pf growth 96h: 11%; SARS PLP yeast: 0%; AMA1-RON2 inh: -8%; Pf growth 48h: 8%; Shiga inhibitor: 22; CHX counter: 14*

How did COc1ccccc1N1CCN(C(=O)/C=C/c2c(Cl)nc3ccccn23)CC1 do in these assays?
Pf growth 96h: 39%; SARS PLP yeast: -4%; AMA1-RON2 inh: 13%; Pf growth 48h: inconclusive; Shiga inhibitor: -16; CHX counter: 5

How did O=C(CSc1nn(-c2ccc(F)cc2)c(=S)s1)N1CCN(C(=O)c2ccco2)CC1 do in these assays?
SARS PLP yeast: -2%; AMA1-RON2 inh: -1%; Pf growth 48h: -14%; Shiga inhibitor: 14; CHX counter: -6

How did CCOC(=O)N1CCN(Cc2nc(N)nc(Nc3ccc(OC)cc3)n2)CC1 do in these assays?
SARS PLP yeast: 2%; AMA1-RON2 inh: 19%; Pf growth 48h: -13%; Shiga inhibitor: -18; CHX counter: 6

Results for CCC(C)(C)C1CCc2[nH]nc(C(=O)NCc3ccc(Cl)cc3)c2C1 (centres undefined) ?
Pf growth 96h: inconclusive; SARS PLP yeast: -1%; AMA1-RON2 inh: -2%; Pf growth 48h: inconclusive

Results for Cc1cc(-c2ccc(Br)cc2)n2nc(C)cc2n1 ?
AMA1-RON2 inh: 23%

How did Cn1c(Cc2ccccc2)nnc1SCC(=O)c1cccs1 do in these assays?
Pf growth 96h: 10%; SARS PLP yeast: 2%; AMA1-RON2 inh: 7%; Shiga inhibitor: -3; CHX counter: 2

How did CCOC(=O)CCNC(=O)c1ccc2nc(C3CCCCC3)oc2c1 do in these assays?
Pf growth 96h: inconclusive; SARS PLP yeast: 3%; AMA1-RON2 inh: 14%; Pf growth 48h: 0%; Shiga inhibitor: 27; CHX counter: 17*

Results for Cc1cc(NC(=O)C(C)(C)C)no1 ?
Pf growth 96h: inconclusive; SARS PLP yeast: -1%; AMA1-RON2 inh: 2%; Pf growth 48h: 10%; Shiga inhibitor: -4; CHX counter: -1

How did COc1cccc2sc(Nc3nc(-c4cc5ccccc5oc4=O)cs3)nc12 do in these assays?
Pf growth 96h: -26%; SARS PLP yeast: -5%; AMA1-RON2 inh: 35%; Pf growth 48h: inconclusive; Shiga inhibitor: 17; CHX counter: 9

What do the screens show for `O=C(COC(=O)c1ccc(S(=O)(=O)N2CCOCC2)cc1)NCc1ccco1`?
AMA1-RON2 inh: 6%

What do the screens show for `Cc1ccc2nc(N/N=C/c3ccco3)cc(C)c2c1`?
Pf growth 96h: 11%; SARS PLP yeast: 2%; AMA1-RON2 inh: 58%; Pf growth 48h: inconclusive; Shiga inhibitor: 72*; CHX counter: 51*

What do the screens show for `CN(C(=O)CCS(=O)(=O)c1ccc2c(c1)oc(=O)n2C)C1CCCCC1`?
Pf growth 96h: 4.7µM*; SARS PLP yeast: 0%; AMA1-RON2 inh: 6%; Pf growth 48h: 22%; Shiga inhibitor: -18; CHX counter: -5

What do the screens show for `O=C(Nc1cccc(NC(=O)c2cccs2)c1)c1ccc(Br)cc1`?
Pf growth 96h: -10%; SARS PLP yeast: -4%; AMA1-RON2 inh: 21%; Pf growth 48h: 30%; Shiga inhibitor: 1; CHX counter: 2

Results for Clc1cccc(Cl)c1CNCCCSc1ncccn1 ?
Pf growth 96h: -27%; SARS PLP yeast: -1%; AMA1-RON2 inh: 1%; Pf growth 48h: -11%; Shiga inhibitor: 9; CHX counter: 7.1*

What do the screens show for `O=C(Nc1ccc(Cl)cc1)Nc1ccccn1`?
Pf growth 96h: 7%; SARS PLP yeast: -7%; AMA1-RON2 inh: 0%; Pf growth 48h: 83%; Shiga inhibitor: 103*; CHX counter: 41*

How did COC(=O)c1cc(Cl)c(NC(=O)c2ccc(C(C)(C)C)cc2)cc1OC do in these assays?
Pf growth 96h: 44%; SARS PLP yeast: -33%; AMA1-RON2 inh: -4%; Pf growth 48h: 14%; Shiga inhibitor: 44*; CHX counter: 26*

Results for Clc1ncccc1-c1nnn(-c2ccccc2Br)n1 ?
Pf growth 96h: 134%; SARS PLP yeast: -2%; AMA1-RON2 inh: 12%; Pf growth 48h: 104%; Shiga inhibitor: 73*; CHX counter: 34*

How did CS(=O)(=O)c1sc(C(=O)NC(=O)Nc2cccc(C(F)(F)F)c2)c2c1C=CCC2 do in these assays?
Pf growth 96h: 14%; SARS PLP yeast: -6%; AMA1-RON2 inh: 10%; Pf growth 48h: 2.3µM*; Shiga inhibitor: -4; CHX counter: -2

How did CS(=O)(=O)Nc1ccccc1C(=O)N1CCN(c2ccccc2)CC1 do in these assays?
Pf growth 96h: -3%; SARS PLP yeast: 2%; Shiga inhibitor: -10; CHX counter: 1
